The supplement of paper PMC10681739

Experiments:
ETS1 [1] = target: T1, ETS1 (UniProt P14921); test: ETS1 binding intensity (PBM fluorescence), ETS1 alone (arbitrary fluorescence units); higher = stronger binding; conditions: ETS1 concentration 1 nM; RUNX1 concentration 0 nM
T1 sequence: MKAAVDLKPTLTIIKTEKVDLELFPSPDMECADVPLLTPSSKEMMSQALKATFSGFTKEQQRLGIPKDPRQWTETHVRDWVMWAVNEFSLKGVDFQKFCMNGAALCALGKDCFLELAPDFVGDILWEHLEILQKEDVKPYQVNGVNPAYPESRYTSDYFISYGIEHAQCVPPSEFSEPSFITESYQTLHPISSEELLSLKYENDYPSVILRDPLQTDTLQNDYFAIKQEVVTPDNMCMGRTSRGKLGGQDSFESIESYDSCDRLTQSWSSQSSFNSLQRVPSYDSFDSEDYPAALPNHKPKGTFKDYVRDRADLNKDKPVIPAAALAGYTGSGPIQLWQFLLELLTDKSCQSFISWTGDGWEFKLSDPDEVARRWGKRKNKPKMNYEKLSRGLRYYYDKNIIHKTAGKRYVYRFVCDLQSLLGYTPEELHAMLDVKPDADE

RUNX1 [2] = target: RUNX1 (UniProt Q01196); test: RUNX1 binding intensity (PBM fluorescence), RUNX1 alone (arbitrary fluorescence units); higher = stronger binding; conditions: RUNX1 concentration 2 nM; ETS1 concentration 0 nM
Protocol: (§1)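 Cooperative gcPBM on 36-bp genomic probes with neighbouring ETS1 and RUNX1 sites. Recombinant human RUNX1 (2 nM) was incubated alone or with ETS1 (25 nM) and detected with anti-RUNX1 antibody plus Alexa488 secondary. Values are medians over 4 replicate spots; the RUNX1+ETS1 data were normalised to the RUNX1-only data. The probes sit in constant array flanks that are not printed.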

ETS1 [3] = target: T1, ETS1; test: ETS1 binding intensity (PBM fluorescence) in presence of RUNX1, normalised to ETS1-only experiment (arbitrary fluorescence units); higher = stronger binding; conditions: ETS1 concentration 1 nM; RUNX1 concentration 25 nM
RUNX1 [4] = target: RUNX1 (UniProt Q01196); test: RUNX1 binding intensity (PBM fluorescence) in presence of ETS1, normalised to RUNX1-only experiment (arbitrary fluorescence units); higher = stronger binding; conditions: RUNX1 concentration 2 nM; ETS1 concentration 25 nM
Protocol: as §1
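Throughout, for RUNX1 binding intensity (PBM fluorescence) in presence of ETS1, normalised to RUNX1-only experiment: Full-length recombinant human ETS1 or RUNX1 bound to double-stranded 36-bp genomic probes on microarrays, detected by protein-specific primary antibody and Alexa488 secondary, spot fluorescence as median of four replicate spots.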
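Throughout, for RUNX1 binding intensity (PBM fluorescence), RUNX1 alone: Full-length recombinant human RUNX1 bound to double-stranded 36-bp genomic probes on a high-density microarray, scored as Alexa488 fluorescence per spot via anti-RUNX1 antibody, median of four replicate spots.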

RUNX1, sequence (Q01196 whole entry): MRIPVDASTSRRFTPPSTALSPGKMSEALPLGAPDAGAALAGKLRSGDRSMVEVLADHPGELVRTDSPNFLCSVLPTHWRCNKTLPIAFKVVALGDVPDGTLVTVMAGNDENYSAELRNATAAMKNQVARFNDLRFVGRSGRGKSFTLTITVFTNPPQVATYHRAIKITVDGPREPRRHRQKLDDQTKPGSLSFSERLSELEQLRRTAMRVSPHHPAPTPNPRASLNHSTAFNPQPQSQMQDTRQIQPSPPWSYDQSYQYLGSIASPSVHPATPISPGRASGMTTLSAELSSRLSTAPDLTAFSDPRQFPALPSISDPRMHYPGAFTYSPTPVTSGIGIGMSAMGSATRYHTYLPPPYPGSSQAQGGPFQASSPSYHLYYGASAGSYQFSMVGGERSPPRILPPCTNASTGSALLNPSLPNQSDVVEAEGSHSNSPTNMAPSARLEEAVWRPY

AGGCCGCCTACAGGATGTTGGAAACCACAGGGCCCG
ETS1 binding intensity (ETS1 [1]): 2910 | RUNX1 binding intensity (RUNX1 [2]): 765 | ETS1 binding intensity (ETS1 [3]): 29100 | RUNX1 binding intensity (RUNX1 [4]): 2660

AGACCCGGATATGCGCCGGGGACCCCCAGACCGCGC
ETS1 binding intensity (ETS1 [1]): 743 | RUNX1 binding intensity (RUNX1 [2]): 733 | ETS1 binding intensity (ETS1 [3]): 697 | RUNX1 binding intensity (RUNX1 [4]): 969

CTCTGAACTTCCTCTCTTTTAACCACAACTTACTAC
ETS1 binding intensity (ETS1 [1]): 549 | RUNX1 binding intensity (RUNX1 [2]): 10500 | ETS1 binding intensity (ETS1 [3]): 1420 | RUNX1 binding intensity (RUNX1 [4]): 14100

AACTGTCTCTACCCAGGAAGTGGTTTTATTTAAAAG
ETS1 binding intensity (ETS1 [1]): 5160 | RUNX1 binding intensity (RUNX1 [2]): 1020 | ETS1 binding intensity (ETS1 [3]): 14900 | RUNX1 binding intensity (RUNX1 [4]): 2190

CTCATCAGTCATCCGGCTGGACCGCAGGAGCTCTCC
ETS1 binding intensity (ETS1 [1]): 403 | RUNX1 binding intensity (RUNX1 [2]): 933 | ETS1 binding intensity (ETS1 [3]): 500 | RUNX1 binding intensity (RUNX1 [4]): 1570

GTGCCGGCGGCCGGATGTGGGCGGGGCCACGGGGAG
ETS1 binding intensity (ETS1 [1]): 8590 | RUNX1 binding intensity (RUNX1 [2]): 753 | ETS1 binding intensity (ETS1 [3]): 16200 | RUNX1 binding intensity (RUNX1 [4]): 4170

CTCTAGAGGCTTCCTGCCCAACCACCAAGAAAAAGC
ETS1 binding intensity (ETS1 [1]): 598 | RUNX1 binding intensity (RUNX1 [2]): 817 | ETS1 binding intensity (ETS1 [3]): 668 | RUNX1 binding intensity (RUNX1 [4]): 1180

TTGGTCAGGATGTGGCTGAAGAAGCCACAAGAAAAA
ETS1 binding intensity (ETS1 [1]): 796 | RUNX1 binding intensity (RUNX1 [2]): 769 | ETS1 binding intensity (ETS1 [3]): 943 | RUNX1 binding intensity (RUNX1 [4]): 1130

GCAACAGCGATCCCCGGAAACCACAAGGCGAGATGT
ETS1 binding intensity (ETS1 [1]): 1660 | RUNX1 binding intensity (RUNX1 [2]): 1680 | ETS1 binding intensity (ETS1 [3]): 5080 | RUNX1 binding intensity (RUNX1 [4]): 2790

TCCCCTCTCCCCATCCGCCCGAGACCACAGCCACTC
ETS1 binding intensity (ETS1 [1]): 592 | RUNX1 binding intensity (RUNX1 [2]): 1340 | ETS1 binding intensity (ETS1 [3]): 495 | RUNX1 binding intensity (RUNX1 [4]): 1570

GTTATTCTCCCCTTCCTGTGGTGTGTTTTGATGGTA
ETS1 binding intensity (ETS1 [1]): 702 | RUNX1 binding intensity (RUNX1 [2]): 1120 | ETS1 binding intensity (ETS1 [3]): 626 | RUNX1 binding intensity (RUNX1 [4]): 1590

ACTACAACTTCCGACTTGCATCACTGCGGTGGCGCT
ETS1 binding intensity (ETS1 [1]): 425 | RUNX1 binding intensity (RUNX1 [2]): 942 | ETS1 binding intensity (ETS1 [3]): 573 | RUNX1 binding intensity (RUNX1 [4]): 1830

GGACTCTGGCAGGAAGCTGTTTGTGGTTGTCACACC
ETS1 binding intensity (ETS1 [1]): 3140 | RUNX1 binding intensity (RUNX1 [2]): 796 | ETS1 binding intensity (ETS1 [3]): 11000 | RUNX1 binding intensity (RUNX1 [4]): 1150

CCAGCCCAGGAAACAAGGAACCCCAAAGCCACAGGA
ETS1 binding intensity (ETS1 [1]): 392 | RUNX1 binding intensity (RUNX1 [2]): 828 | ETS1 binding intensity (ETS1 [3]): 579 | RUNX1 binding intensity (RUNX1 [4]): 979

GAGCACAGGAAAAGCTGGTGCCAACCACAAGTGCTT
ETS1 binding intensity (ETS1 [1]): 368 | RUNX1 binding intensity (RUNX1 [2]): 815 | ETS1 binding intensity (ETS1 [3]): 1130 | RUNX1 binding intensity (RUNX1 [4]): 971

GAAGCCAGGAAATGGTGCGTGTGCGGGGCCGGGCGC
ETS1 binding intensity (ETS1 [1]): 982 | RUNX1 binding intensity (RUNX1 [2]): 663 | ETS1 binding intensity (ETS1 [3]): 1010 | RUNX1 binding intensity (RUNX1 [4]): 935

ACAGAGAAGCTTCCTATTGTGGGATTCACCACCACC
ETS1 binding intensity (ETS1 [1]): 623 | RUNX1 binding intensity (RUNX1 [2]): 735 | ETS1 binding intensity (ETS1 [3]): 705 | RUNX1 binding intensity (RUNX1 [4]): 942

AGGCCTCGCTTCCTCTCCTGACCACACCCTGCAGCT
ETS1 binding intensity (ETS1 [1]): 446 | RUNX1 binding intensity (RUNX1 [2]): 1160 | ETS1 binding intensity (ETS1 [3]): 590 | RUNX1 binding intensity (RUNX1 [4]): 1800
